Several values for one entry are separate records, joined by “and”; a condition that tells them apart may be missing. Equal entries are not always repeated. More than one record can exist for a structure, and the calls need not agree. Activity calls are given as the source filed them. The calls were made as follows: active = hit-call score of the fitted dose curve at least 0.9, where 1 is the maximum; inactive = score below 0.9.
Columns and labels:
[1] = read-out: Interleukin-8 (IL8), CXCL8 (gene 3576); assay: BSK_CASM3C_IL8: BioMAP Diversity Plus: CASM3C Assay for Interleukin-8 (IL8) Biomarker Activity (AID 2283042); conditions: primary human coronary artery smooth muscle cells; actives raise or lower the signal;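 also: IL-8 protein level quantified by ELISA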
[2] = read-out: Human Leukocyte Antigen - DR isotype (HLADR), HLA-DRA (gene 3122); assay: BSK_CASM3C_HLADR: BioMAP Diversity Plus: CASM3C Assay for Human Leukocyte Antigen - DR isotype (HLADR) Biomarker Activity (AID 2283043); conditions: primary human coronary artery smooth muscle cells; actives raise or lower the signal;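 also: cell-surface HLA-DR protein level quantified by ELISA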
[3] = read-out: Macrophage colony-stimulating factor (MCSF), CSF1 (gene 1435); assay: BSK_CASM3C_MCSF: BioMAP Diversity Plus: CASM3C Assay for Macrophage colony-stimulating factor (MCSF) Biomarker Activity (AID 2283044); conditions: primary human coronary artery smooth muscle cells; actives raise or lower the signal;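 also: M-CSF protein amount quantified by ELISA after 24 h exposure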
[4] = read-out: Low-density lipoprotein receptor (LDLR), LDLR (gene 3949); assay: BSK_CASM3C_LDLR: BioMAP Diversity Plus: CASM3C Assay for Low-density lipoprotein receptor (LDLR) Biomarker Activity (AID 2283045); conditions: primary human coronary artery smooth muscle cells; actives raise or lower the signal;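 also: LDLR protein level on the cell surface quantified by ELISA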
[5] = read-out: Monocyte Chemoattractant Protein-1 (MCP1), CCL2 (gene 6347); assay: BSK_CASM3C_MCP1: BioMAP Diversity Plus: CASM3C Assay for Monocyte Chemoattractant Protein-1 (MCP1) Biomarker Activity (AID 2283046); conditions: primary human coronary artery smooth muscle cells; actives raise or lower the signal;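 also: MCP-1 level quantified by ELISA 24 h after dosing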
[6] = BSK_CASM3C_Proliferation: Cell Proliferation Assessment in the BioMAP Diversity Plus: CASM3C Assay (AID 2283047); conditions: primary human coronary artery smooth muscle cells;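 also: sulforhodamine B total protein stain as relative cell number at 560 nm; sub-confluent cells exposed 48 h before staining; fitted both ways against DMSO so gain or loss of cell number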
[7] = read-out: Monokine induced gamma interferon (MIG), CXCL9 (gene 4283); assay: BSK_CASM3C_MIG: BioMAP Diversity Plus: CASM3C Assay for Monokine induced gamma interferon (MIG) Biomarker Activity (AID 2283048); conditions: primary human coronary artery smooth muscle cells; actives raise or lower the signal;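 also: MIG protein level measured by ELISA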
[8] = read-out: serum amyloid A (SAA), SAA1 (gene 6288); assay: BSK_CASM3C_SAA: BioMAP Diversity Plus: CASM3C Assay for serum amyloid A (SAA) Biomarker Activity (AID 2283049); conditions: primary human coronary artery smooth muscle cells; actives raise or lower the signal;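 also: SAA protein level quantified by ELISA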
[9] = BSK_CASM3C_SRB: Viability Assessment in the BioMAP Diversity Plus: CASM3C Assay (AID 2283050); conditions: primary human coronary artery smooth muscle cells;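 also: total protein by SRB staining as cytotoxicity measure in parallel cultures; cells exposed to compound for 24 h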
[10] = read-out: Thrombomodulin, THBD (gene 7056); assay: BSK_CASM3C_Thrombomodulin: BioMAP Diversity Plus: CASM3C Assay for Thrombomodulin Biomarker Activity (AID 2283051); conditions: primary human coronary artery smooth muscle cells; actives raise or lower the signal;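 also: thrombomodulin protein level measured by ELISA 24 h after dosing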
[11] = read-out: Tissue Factor, F3 (gene 2152); assay: BSK_CASM3C_TissueFactor: BioMAP Diversity Plus: CASM3C Assay for Tissue Factor Biomarker Activity (AID 2283052); conditions: primary human coronary artery smooth muscle cells; actives raise or lower the signal;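 also: cell surface tissue factor protein level read by ELISA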
[12] = read-out: Urokinase-type plasminogen activator receptor (uPAR), PLAUR (gene 5329); assay: BSK_CASM3C_uPAR: BioMAP Diversity Plus: CASM3C Assay for Urokinase-type plasminogen activator receptor (uPAR) Biomarker Activity (AID 2283054); conditions: primary human coronary artery smooth muscle cells; actives raise or lower the signal;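 also: cell-surface uPAR protein level quantified by ELISA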
[13] = read-out: Vascular cell adhesion molecule 1 (VCAM1), VCAM1 (gene 7412); assay: BSK_CASM3C_VCAM1: BioMAP Diversity Plus: CASM3C Assay for Vascular cell adhesion molecule 1 (VCAM1) Biomarker Activity (AID 2283055); conditions: primary human coronary artery smooth muscle cells; actives raise or lower the signal;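 also: VCAM-1 protein level quantified by ELISA on the cells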
[14] = read-out: Collagen III, COL3A1 (gene 1281); assay: BSK_hDFCGF_CollagenIII: BioMAP Diversity Plus: hDFCGF Assay for Collagen III Biomarker Activity (AID 2283056); conditions: primary human foreskin fibroblasts; actives raise or lower the signal
In short: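 Response relative to DMSO, fitted in both directions, reflects ELISA-measured collagen III in human primary skin fibroblasts 24 h after compound addition.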

[15] = read-out: Epidermal growth factor receptor (EGFR), EGFR (gene 1956); assay: BSK_hDFCGF_EGFR: BioMAP Diversity Plus: hDFCGF Assay for Epidermal growth factor receptor (EGFR) Biomarker Activity (AID 2283057); conditions: primary human foreskin fibroblasts; actives raise or lower the signal
In short: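 ELISA readout of EGFR on human dermal fibroblasts (primary foreskin cells), 24 h post-dosing; bidirectional curve fit vs DMSO baseline, gain or loss of signal scored.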

[16] = read-out: Interleukin-8 (IL8), CXCL8 (gene 3576); assay: BSK_hDFCGF_IL8: BioMAP Diversity Plus: hDFCGF Assay for Interleukin-8 (IL8) Biomarker Activity (AID 2283058); conditions: primary human foreskin fibroblasts; actives raise or lower the signal
In short: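 Fibroblast monolayers (human foreskin, hDFCGF) received test chemical for 24 h before ELISA detection of IL-8; either increases or decreases relative to DMSO count as activity.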

[17] = BSK_hDFCGF_Proliferation: Cell Proliferation Assessment in the BioMAP Diversity Plus: hDFCGF Assay (AID 2283059); conditions: primary human foreskin fibroblasts;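 also: curves fitted for both rise and fall of signal versus DMSO baseline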
In short: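 Primary human foreskin fibroblasts, sub-confluent; […]; 10% TCA fix, 0.1% SRB stain, A560 total protein. Gain/loss fitted bidirectionally vs DMSO control.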

[18] = read-out: Macrophage colony-stimulating factor (MCSF), CSF1 (gene 1435); assay: BSK_hDFCGF_MCSF: BioMAP Diversity Plus: hDFCGF Assay for Macrophage colony-stimulating factor (MCSF) Biomarker Activity (AID 2283060); conditions: primary human foreskin fibroblasts; actives raise or lower the signal
In short: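 fibroblasts (human foreskin, primary), 24 h post-dose; M-CSF by ELISA; bidirectional fit, DMSO = baseline.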

[19] = BSK_hDFCGF_SRB: Viability Assessment in the BioMAP Diversity Plus: hDFCGF Assay (AID 2283061); conditions: primary human foreskin fibroblasts;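 also: cells exposed to compound for 24 h before the read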
In short: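 SRB-based viability read on primary human skin fibroblasts at 24 h: TCA fixation, 0.1% dye, 560 nm. Gain or loss of signal is fitted against the DMSO negative control.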

[20] = read-out: Interferon-gamma inducible Protein 10 (IP10), CXCL10 (gene 3627); assay: BSK_hDFCGF_IP10: BioMAP Diversity Plus: hDFCGF Assay for Interferon-gamma inducible Protein 10 (IP10) Biomarker Activity (AID 2283053); conditions: primary human foreskin fibroblasts; actives raise or lower the signal
In short: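 ELISA read-out of IP-10 (CXCL10) from primary human skin fibroblasts, 24 h after compound addition. Gain or loss of signal versus DMSO baseline, bidirectional curve fitting.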

Measured: AC50

COC(=O)C(C)Oc1ccc(Oc2ccc(Cl)cc2Cl)cc1 (configuration not stated)
active: [17] 29.5 µM and 36.7 µM
inactive: [1] | [2] | [3] | [4] | [5] | [6] | [7] | [8] | [9] | [10] | [11] | [12] | [13] | [14] | [15] | [16] | [17] | [18] | [19]

COc1nc(C)nc(NC(=O)NS(=O)(=O)c2ccccc2Cl)n1
inactive: [1] | [2] | [3] | [4] | [5] | [6] | [7] | [8] | [9] | [10] | [11] | [12] | [13] | [14] | [15] | [16] | [17] | [18] | [19]
active: [5] 0.507 µM

C=CCC1=C(C)[C@@H](OC(=O)[C@@H]2[C@@H](C=C(C)C)C2(C)C)CC1=O
active: [4] 20 µM | [20] 32.6 µM | [14] 30.9 µM | [15] 32.4 µM | [17] 33.1 µM | [18] 32.2 µM | [19] 34.9 µM
not listed: [16]
inactive: all other assays above

CC1COC(Cn2cncn2)(c2ccc(Oc3ccc(Cl)cc3)cc2Cl)O1 (configuration not stated)
active: [6] 27.8 µM | [10] 16.1 µM | [20] 37.9 µM | [14] 28.1 µM | [15] 8.04 µM | [16] 34.5 µM | [17] 25 µM | [18] 32.2 µM | [19] 32.5 µM
inactive: all other assays above

CC1=C(C(=O)Nc2ccccc2)SCCO1
active: [3] 0.524 µM
not listed: [20]
inactive: all other assays above

N#Cc1cc(Br)c(O)c(Br)c1
active: [12] 0.405 µM
not listed: [20]
inactive: all other assays above

CS/C(C)=N/OC(=O)N(C)SN(C)C(=O)O/N=C(\C)SC
active: [1] 32.1 µM | [3] 28.9 µM | [5] 34.7 µM | [6] 6.19 µM | [7] 35 µM | [8] 20 µM | [9] 31.2 µM | [12] 31.5 µM | [13] 30.8 µM | [17] 3.73 µM | [19] 11.7 µM
inactive: [2] | [4] | [10] | [11] | [14] | [15] | [16] | [18]

N#Cc1nn(-c2c(Cl)cc(C(F)(F)F)cc2Cl)c(N)c1S(=O)C(F)(F)F (configuration not stated)
active: [3] 25.1 µM | [6] 20 µM | [9] 24.9 µM | [10] 21.9 µM | [13] 23.6 µM | [15] 1.71 µM
not listed: [20]
inactive: all other assays above

CCCCC(CC)COC(=O)c1ccccc1C(=O)OCC(CC)CCCC (configuration not stated)
active: [17] 4.85 µM
not listed: [20]
inactive: all other assays above

CC(Oc1ccc(Cl)cc1Cl)C(=O)O (configuration not stated)
not listed: [20]
inactive: all other assays above

OC(c1ccc(Cl)cc1)(c1cncnc1)c1ccccc1Cl (configuration not stated)
active: [6] 27.6 µM | [10] 16.6 µM | [17] 20 µM
not listed: [20]
inactive: all other assays above

From PubChem BioAssay (EPA / NIEHS)
